The campaign covered roughly 370,000 compounds. About 4,800 (1.3%) were called active.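 Rule for the calls: active = inhibition above about 21% made by adding two undisclosed values (limit read from the data); inactive = the rest.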 The entries come from a sample that favours actives as a whole.
biological target: Protein arginine N-methyltransferase 1 (Homo sapiens) (UniProt Q99873); experiment: human PRMT1 activity-probe blockers – biochemical, fluorescence polarization, primary screen (AID 652257); settings: recombinant PRMT1, activity-based probe fluorescence polarization; at 2.79 µM; hits give high values
Sequence (Q99873 whole entry, looked up): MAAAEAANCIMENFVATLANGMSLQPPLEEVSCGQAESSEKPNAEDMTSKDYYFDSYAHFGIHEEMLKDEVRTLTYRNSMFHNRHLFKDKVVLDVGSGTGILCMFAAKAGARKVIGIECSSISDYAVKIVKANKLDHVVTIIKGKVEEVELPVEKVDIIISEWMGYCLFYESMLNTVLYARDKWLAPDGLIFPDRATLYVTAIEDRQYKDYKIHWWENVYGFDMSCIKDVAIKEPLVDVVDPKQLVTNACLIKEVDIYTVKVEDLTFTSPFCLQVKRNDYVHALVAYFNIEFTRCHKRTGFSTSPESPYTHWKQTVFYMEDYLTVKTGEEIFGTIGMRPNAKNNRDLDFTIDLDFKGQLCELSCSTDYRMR

inhibition, active:
Cc1cc(C)c(S(=O)(=O)NN=C2c3ccccc3[C@H]3Cc4csc[n+]4[C@@H]23)c(C)c1 52.5%, CCOC(=O)N1C(=O)C[C@](Sc2ccc(C)cc2)(C(=O)OC)[C@H]1c1ccccc1 53.6%, COc1ccc(NC(=O)CSc2nnc(Cc3ccccc3)c(=O)n2N)cc1 31.4%, O=C1C=CC(=O)N1c1ccc(N2CCCCC2)cc1 90.5%, COc1cc(C(=S)NC2CCCCC2)ccc1O 29%, COc1ccc(N/N=C2/CCCCC2=O)cc1 32.7%

inhibition, inactive:
N#Cc1ccccc1-n1c(N)c(C(=O)N2CCCC2)sc1=S 12.5%, COc1cc(CN2CC(C)CC(C)C2)cc([N+](=O)[O-])c1O (stereo unspecified) -0.22%, CC(=O)NCCc1ccc(S(=O)(=O)N(C)C2CCS(=O)(=O)C2)cc1 (stereo unspecified) -0.5%, Cn1c(=O)[nH]c(=O)c2c1[nH]c(=S)n2Cc1ccccc1 4.37%, CCOCc1c(C(=O)N2CCN(Cc3ccc(Br)s3)CC2)oc2ccccc12 -1.1%, O=C(O)c1[nH]c2ccccc2c1C(c1cccc(O)c1)c1c(C(=O)O)[nH]c2ccccc12 -1.91%, Cc1c(NC(=S)NCc2ccc(F)cc2)cccc1[N+](=O)[O-] 4.29%, CC1CCC(NS(=O)(=O)c2ccc3c(c2)CC(=O)N3)CC1 (stereo unspecified) 2.71%, COc1cccc(CNC(=O)CNS(=O)(=O)c2ccc3nc(C)sc3c2)c1OC -2.5%, CC1=C(C(=O)N(C)C)CC(CC(=O)NCCN2CCOCC2)C(=O)N1Cc1ccccc1 (stereo unspecified) -1.74%, COc1ccccc1CCNC(=O)C1CCN(c2nc(C)cc(C)n2)CC1 1.67%, COc1ccc(C(=O)OCC(=O)Nc2ccc3[nH]c(=O)[nH]c3c2)c(OC)c1OC 3.04%, Cc1cc(-c2n[nH]c(=S)n2-c2ccc(C)c(C)c2)no1 4.04%, Brc1ccc(/C=N/N2CCN(C3c4ccccc4-c4ccccc43)CC2)s1 -0.5%, Cc1ccc2c(c1)N(CCCC(=O)NCc1cccnc1)C(=O)CO2 0.38%, CC(C)CNc1cccc2c1S(=O)(=O)N(Cc1cn(Cc3ccccc3C(F)(F)F)nn1)Cc1ccccc1O2 2.58%, CCc1nc2c(OCC(N)=O)cccn2c1N(C)C(=O)c1ccc(OC)cc1 -1.98%, O=C(CCCCCN1C(=O)C2C3C=CC(C3)C2C1=O)Nc1ccccn1 (stereo unspecified) -1.78%, CCOC(=O)N1CCN(C(=O)CSc2nnc(-c3c[nH]c4ccccc34)n2CCOC)CC1 -1.98%, CC(=O)OCCN1CCCC12CCC(c1ccccc1)CC2 (stereo unspecified) 2.94%

Reference: PubChem BioAssay AID652257 (The Scripps Research Institute Molecular Screening Center, 2013)
